This note sets out measurements from PubChem BioAssay (NCATS).

Assay [1] deals with Mitogen-activated protein kinase 10 (Mus musculus) (UniProt Q61831). Put plainly: JNK3 AlphaScreen Assay (AID 530; active means well fitted curve in either direction with a large enough effect, not every such curve was filed as active;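 further: kinase came from lysate of stimulated human HepG2 cells; signal reports phosphorylation of biotinylated GST-cJun 1-79 at Ser73 with 10 µM ATP; on the % scale 0 is the no-effect control and ±100 the full control effect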). In a few lines: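 Kinase buffer: 20 mM Tris-HCl pH 7.6, 10 mM MgCl2, 1 mM DTT, 0.1 mM Na3VO4, 0.01% Tween-20; ATP 10 uM. Substrate biotin-GST-cJun(1-79), enzyme from activated HepG2 lysates. Detection by Ser73 phospho-antibody AlphaScreen.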
The nature of assay [2]: Cell Viability - N2a (AID 540).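 Further: cells exposed to compound for 40 h at 37 °C; plate controls were DMSO alone for no effect and tamoxifen control for full effect; nearly all actives have a fitted effect of over 45% in size.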 The settings on record: N2a mouse neuroblastoma cell viability; activity change, negative = cytotoxicity: at 92.2 µM (top of the series). In a few lines:
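N2a mouse neuroblastoma, 1500 cells/well, 5 hr settle; compound 40 hr, 37 °C; CellTiter-Glo 20 min RT; luminescence; Hill-fit AC50.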

Assay [3] in a line: Cell Viability - HUV-EC-C (AID 542).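 Further: cells exposed to compound for 40 hours; on the % scale 0 is the no-effect control and ±100 the full control effect; nearly all actives have a fitted effect of over 35% in size.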 In a few lines: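 Luminescent ATP read-out (CellTiter-Glo, 20 min room temperature) after 40 hr compound treatment of HUV-EC-C cells at 37 °C. Concentration-response data fitted with the standard Hill equation to give AC50; tamoxifen and doxorubicin served as positive controls.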
Assay [4] in a line: Cell Viability - Renal Proximal Tubule (AID 545).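 Further: cells exposed to compound for 40 hours; 0% = DMSO only and -100% = 100 µM tamoxifen; nearly all actives have a fitted effect of over 40% in size.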 An outline of the steps: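 Primary rat renal proximal tubule cells (1000/well) were treated with compounds for 40 hr at 37 °C in complete medium. Intracellular ATP was measured by CellTiter-Glo luminescence, and AC50 values came from Hill-equation fits of concentration-response data.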
Assay [5] is described as follows: Cell Viability - Mesenchymal (AID 546).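 Further: cells exposed to compound for 40 hours before reading; 0% = DMSO only and -100% = 100 µM tamoxifen.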 An outline of the steps:
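CellTiter-Glo luminescence (intracellular ATP, 20 min room temperature) after 40 hr compound exposure at 37 °C of 1000 glomerulus-derived human kidney mesenchymal cells/well; AC50 values obtained by fitting qHTS concentration-response data to the Hill equation.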

Assay [6] can be described thus: Cellular Toxicity (caspase-3) Mesangial (AID 660).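 Further: combined caspase 3 and 7 activity read by Caspase-Glo luminescence; cells exposed to compound for 16 h before the caspase read.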 In a few lines: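 Luminescent Caspase-Glo 3/7 readout (aminoluciferin substrate cleavage, 20 min RT) after 16 h compound exposure at 37 °C of normal human mesangial cells. Signal increase normalized between DMSO basal and 100 uM tamoxifen; Hill-equation AC50.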
Assay [7] is described as follows: Cellular Toxicity (caspase-3) Renal Proximal Tubule (AID 667).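 Further: cells exposed to compound for 16 hours at 37 °C before detection; 0% = DMSO basal and 100% = 10 µM staurosporine.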 An outline of the steps:
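Primary rat proximal tubule cells, 1000/well, 5 h plating at 37 °C, then compound 16 h at 37 °C. Caspase-Glo 3/7 reagent, 1 h RT, luminescence. Normalized to DMSO (basal) and 10 uM staurosporine (100%); Hill-fit AC50.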

The target of assay [8] is Cytochrome P450 3A4 (Homo sapiens) (UniProt P08684). Put plainly: qHTS Assay for Inhibitors and Substrates of Cytochrome P450 3A4 (AID 884). Further: on the % scale 0 is the no-effect control and ±100 the full control effect; nearly all actives have a fitted effect of over 50% in size. In a few lines:
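Luminescent readout of luciferin produced by CYP3A4 (20 nM) dealkylation of Luciferin-PPXE, 25 uM (its KM). NADPH-driven reaction ran 60 min at RT after 10 min compound preincubation; data scaled to 57 uM ketoconazole as 100% inhibition.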

Assay [9] is described as follows: MultiTox-Fluor Cytotoxicity Assay - LYMP1-001 - Live Cells (AID 947).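 Further: 0% = DMSO only and full inhibition = tetraoctylammonium bromide control.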
Assay [10] can be described thus: Cell Viability - LYMP2-005 (AID 967).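 Further: plate controls were DMSO only for no effect and 92 µM tetraoctylammonium bromide control for full effect.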 In a few lines:
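CellTiter-Glo luminescence (cellular ATP) read-out; LYMP2-005 lymphoblastoid cells, 2500/well, 5 h pre-incubation, then 24 h compound exposure at 37 C in complete medium. Tetraoctylammonium bromide positive control; AC50 by standard Hill fit.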

Assay [11] in a line: Cell Viability - LYMP2-010 (AID 981).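 Further: cells exposed to compound for 24 hours at 37 °C; on the % scale 0 is the no-effect control and ±100 the full control effect; nearly all actives have a fitted effect of over 55% in size.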 An outline of the steps:
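qHTS cytotoxicity, 1536-well: 2500 cells/well, 5 hr settle, 24 hr compound at 37 C, CellTiter-Glo 30 min RT, luminescence read. Decrease in ATP = toxicity; AC50 via standard Hill equation. Positive control tetraoctylammonium bromide.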

The nature of assay [12]: Cell Viability - LYMP2-016 (AID 984).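 Further: cells exposed to compound for 24 hours at 37 °C; on the % scale 0 is the no-effect control and ±100 the full control effect; nearly all actives have a fitted effect of over 55% in size.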 An outline of the steps: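 Human lymphoblastoid cells (LYMP2-016), 2500/well in complete medium, preincubated 5 hr at 37 C, then compound-treated 24 hr at 37 C. Intracellular ATP read by CellTiter-Glo luminescence after 30 min at room temperature; AC50 from Hill-equation concentration-response fits.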
Assay [13] is described as follows: Cell Viability - LYMP2-024 (AID 988).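 Further: plate controls were DMSO only for no effect and 92 µM tetraoctylammonium bromide for full effect; nearly all actives have a fitted effect of over 60% in size.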 In a few lines: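 ATP-based luminescence (CellTiter-Glo, 30 min RT) after 24 h compound exposure at 37 C of 2500 lymphoblastoid cells/well; decrease in ATP taken as cytotoxicity. qHTS concentration-response fitted to standard Hill equation for AC50.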
In assay [14] the target is Vitamin D3 receptor (Homo sapiens) (UniProt P11473). Put plainly: qHTS assay for small molecule antagonists of vitamin D receptor signaling (AID 588541; calls by dose curve;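 further: receptor activated by calcitriol during compound treatment; on the % scale 0 is the no-effect control and ±100 the full control effect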). In a few lines:
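Antagonist-mode beta-lactamase reporter assay: HEK293T VDR-UAS-bla cells were exposed to titrated compound alongside 1-alpha,25-dihydroxyvitamin D3 at 3 nM final for 16 h. Values were normalized to the 50 nM agonist control and DMSO basal, with IC50 and efficacy from Hill equation fits.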

The nature of assay [15]: qHTS assay for small molecule antagonists of retinoid X receptor alpha signaling (AID 588546).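 Further: cells stimulated with 9-cis-retinoic acid as agonist; on the % scale 0 is the no-effect control and ±100 the full control effect.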 The settings on record: HEK293T RXRa-UAS-bla, beta-lactamase ratio, antagonist mode; measured here: W530 green channel, cytotoxicity proxy. In a few lines:
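Beta-lactamase reporter inhibition, read as CCF4 fluorescence ratio (ex 405, em 460/530 nm) after 2 h at RT. HEK293T UAS-bla cells, 2500/well, were stimulated with 9-cis-RA at 500 or 100 nM final alongside test compound for 18 h at 37 C.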

The target of assay [16] is Voltage-gated inwardly rectifying potassium channel KCNH2 (Homo sapiens) (UniProt Q12809). Briefly: qHTS Assay for Small Molecule Inhibitors of the Human hERG Channel Activity (AID 588834).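 Further: top concentration of the series differs between compounds; on the % scale 0 is the no-effect control and ±100 the full control effect; lower thallium flux fluorescence means stronger hERG block; nearly all actives have a fitted effect of over 50% in size.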 An outline of the steps: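 In hERG-transduced U2OS cells, dye-loaded for 1 hr at room temperature in dark, test compounds incubated 10 min at 37 °C before thallium stimulation. AC50 values derived by Hill modelling of concentration-response.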

Assay [17] is described as follows: qHTS assay for small molecule disruptors of the mitochondrial membrane potential - 1 hr assay (AID 651754; calls by dose curve; further: on the % scale 0 is the no-effect control and ±100 the full control effect; nearly all actives have a fitted effect of over 35% in size). An outline of the steps: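 Read-out: dye fluorescence at 490 nm ex/535 nm em (monomers) and 540 nm ex/590 nm em (aggregates) in HepG2 cells. Compound exposure 1 hr at 37C, followed by 30 min dye loading.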
Assay [18] is described as follows: qHTS assay for cell viability of HEK293 cells (AID 743288). Further: on the % scale 0 is the no-effect control and ±100 the full control effect; nearly all actives have a fitted effect of over 50% in size. To be noted: ATP luminescence (CellTiter-Glo), 18 h, stronger effect = lower value. In a few lines: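 After 18 h compound exposure at 37 C, parental HEK293 cells (2,000/well) are lysed with CellTiter-Glo and luminescence is read following 30 min at room temperature.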
The target in assay [19] is Nuclear receptor subfamily 1 group I member 2 (Rattus norvegicus) (UniProt Q9R1A7). Briefly: qHTS assay for small molecule activators of the rat pregnane X receptor (rPXR) signaling pathway (AID 651751; call rule not given here; further: 0% is about no effect). To be noted: rPXR reporter cells, luciferase (One-Glo), 24 h.
Assay [20] is described as follows: qHTS assay for small molecule activators of the human pregnane X receptor (PXR) signaling pathway (AID 720659; call rule not given here; further: 0% is about no effect).

“And” between values parts separate entries of the source, which are not always exact repeats. Equal entries are not always repeated. Inconclusive results are not listed. The source made the active and inactive calls. Unless noted, the call rests on the fitted dose curve; in most records, active means well fitted curve in the direction sought with a large enough effect; inconclusive means small, poorly fitted or top-dose-only effect, or another doubt; inactive means no such curve, though single readings can be large; an effect the other way counts as inactive or inconclusive.

Sequence of Cytochrome P450 3A4 (Homo sapiens) (P08684 whole entry, looked up): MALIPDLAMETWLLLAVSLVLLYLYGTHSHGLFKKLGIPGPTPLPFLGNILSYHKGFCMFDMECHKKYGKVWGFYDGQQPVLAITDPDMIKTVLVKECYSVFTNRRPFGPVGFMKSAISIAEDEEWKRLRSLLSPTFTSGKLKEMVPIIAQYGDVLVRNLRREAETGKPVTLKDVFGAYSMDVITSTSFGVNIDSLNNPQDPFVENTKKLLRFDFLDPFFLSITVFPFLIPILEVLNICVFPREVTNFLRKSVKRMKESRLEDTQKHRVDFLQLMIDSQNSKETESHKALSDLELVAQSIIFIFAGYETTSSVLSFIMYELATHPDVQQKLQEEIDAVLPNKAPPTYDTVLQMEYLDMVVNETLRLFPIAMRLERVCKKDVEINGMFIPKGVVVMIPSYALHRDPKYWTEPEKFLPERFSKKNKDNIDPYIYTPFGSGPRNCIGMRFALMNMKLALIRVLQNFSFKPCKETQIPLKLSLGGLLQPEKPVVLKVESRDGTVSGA
Sequence of Voltage-gated inwardly rectifying potassium channel KCNH2 (Homo sapiens) (Q12809 whole entry, looked up): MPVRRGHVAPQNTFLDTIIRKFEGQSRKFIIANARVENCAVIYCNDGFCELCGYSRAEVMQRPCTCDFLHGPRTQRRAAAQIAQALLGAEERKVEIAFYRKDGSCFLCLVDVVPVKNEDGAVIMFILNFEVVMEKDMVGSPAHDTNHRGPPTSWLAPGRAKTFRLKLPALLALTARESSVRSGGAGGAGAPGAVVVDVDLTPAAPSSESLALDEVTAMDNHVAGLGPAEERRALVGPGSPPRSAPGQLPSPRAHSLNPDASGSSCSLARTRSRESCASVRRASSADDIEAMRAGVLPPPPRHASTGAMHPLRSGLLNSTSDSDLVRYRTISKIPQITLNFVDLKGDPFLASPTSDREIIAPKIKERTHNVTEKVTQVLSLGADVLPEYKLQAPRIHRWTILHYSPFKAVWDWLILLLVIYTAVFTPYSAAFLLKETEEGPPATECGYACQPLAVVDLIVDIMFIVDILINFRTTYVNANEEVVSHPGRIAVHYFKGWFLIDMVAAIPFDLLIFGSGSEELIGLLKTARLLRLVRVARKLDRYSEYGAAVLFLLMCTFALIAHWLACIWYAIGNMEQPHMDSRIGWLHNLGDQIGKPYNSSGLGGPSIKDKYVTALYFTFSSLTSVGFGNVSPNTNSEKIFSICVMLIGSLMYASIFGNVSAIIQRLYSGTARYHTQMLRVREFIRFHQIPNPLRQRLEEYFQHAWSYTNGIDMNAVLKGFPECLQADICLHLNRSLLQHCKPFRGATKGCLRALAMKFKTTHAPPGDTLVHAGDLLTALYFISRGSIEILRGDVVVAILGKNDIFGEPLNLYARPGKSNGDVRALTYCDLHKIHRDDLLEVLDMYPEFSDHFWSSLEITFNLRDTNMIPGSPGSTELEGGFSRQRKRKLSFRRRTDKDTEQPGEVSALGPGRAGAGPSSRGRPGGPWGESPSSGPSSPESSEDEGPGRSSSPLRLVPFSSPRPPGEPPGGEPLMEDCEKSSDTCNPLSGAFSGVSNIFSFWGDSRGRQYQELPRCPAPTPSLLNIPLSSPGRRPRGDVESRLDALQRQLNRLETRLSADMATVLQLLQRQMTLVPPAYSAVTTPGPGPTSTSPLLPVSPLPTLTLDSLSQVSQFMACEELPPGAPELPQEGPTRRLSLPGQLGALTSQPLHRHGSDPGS
Sequence of Vitamin D3 receptor (Homo sapiens) (P11473 whole entry, looked up): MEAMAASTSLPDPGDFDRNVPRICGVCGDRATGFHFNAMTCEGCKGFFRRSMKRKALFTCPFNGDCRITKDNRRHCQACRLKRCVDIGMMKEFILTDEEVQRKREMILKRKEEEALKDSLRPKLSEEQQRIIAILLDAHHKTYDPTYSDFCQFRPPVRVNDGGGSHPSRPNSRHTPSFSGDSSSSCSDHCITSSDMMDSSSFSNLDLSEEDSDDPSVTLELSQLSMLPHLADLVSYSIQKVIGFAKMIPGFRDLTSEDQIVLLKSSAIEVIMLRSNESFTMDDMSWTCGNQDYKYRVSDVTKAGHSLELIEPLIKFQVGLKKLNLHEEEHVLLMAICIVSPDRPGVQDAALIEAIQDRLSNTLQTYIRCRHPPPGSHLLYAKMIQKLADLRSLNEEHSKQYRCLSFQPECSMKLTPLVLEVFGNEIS
Sequence of Nuclear receptor subfamily 1 group I member 2 (Rattus norvegicus) (Q9R1A7 whole entry, looked up): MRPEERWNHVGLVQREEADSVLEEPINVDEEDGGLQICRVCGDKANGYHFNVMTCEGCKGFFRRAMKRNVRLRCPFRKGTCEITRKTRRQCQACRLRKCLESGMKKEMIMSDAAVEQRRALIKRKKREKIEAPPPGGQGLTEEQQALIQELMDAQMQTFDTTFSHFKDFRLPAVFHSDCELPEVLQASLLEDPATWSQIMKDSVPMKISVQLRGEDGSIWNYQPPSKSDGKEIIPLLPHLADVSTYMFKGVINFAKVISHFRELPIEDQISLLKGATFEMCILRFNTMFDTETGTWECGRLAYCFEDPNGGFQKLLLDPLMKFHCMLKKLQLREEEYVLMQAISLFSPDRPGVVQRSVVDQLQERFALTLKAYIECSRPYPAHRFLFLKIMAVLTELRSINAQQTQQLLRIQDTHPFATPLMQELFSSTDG

Regarding `ClCC(Cl)CCl`, the Potency entry in [1], in assay [2], in [3], in assay [5], in assay [8] and in assay [10] was “inactive” throughout. Further, the Potency result in assay [11], in assay [12], in assay [13], in assay [16] and in assay [17] was “inactive” throughout. In addition, the compound was called inactive in assay [4], in assay [6], in [7], in assay [9], in assay [14] and in [20]. Further, the max response is 0.286% and -10.8% in assay [15]; -3.69% (inactive) and -5.22% (inactive) in [18]; 8.27% (inactive) and 1.68% (inactive) in assay [19].

Take `OCCOCCO`: the Potency entry in assay [1], in assay [2], in assay [3], in assay [5], in assay [8] and in [10] was “inactive” in each case. Besides, the Potency result in assay [12], in [13], in [16] and in assay [17] was “inactive” in each case. The outcome in assay [4], in assay [6], in assay [7], in assay [9], in assay [14] and in [20] was inactive. The results for the max response in assay [15], in [18] and in [19] were 2.28%, 1.68% (inactive) and 3.46% (inactive), respectively.

`Cl/C=C\Cl`: the Potency entry in assay [1], in [2], in assay [3], in [5], in [8] and in [10] was “inactive” in each case. The Potency result in assay [11], in [16] and in assay [17] was “inactive” in each case. Besides, the call in assay [4], in [6], in assay [7], in [9], in assay [14] and in [20] was inactive. The max response was -4.97% in assay [15] and 3.59% (inactive) in assay [19].

For the compound `CCCBr`, the Potency result in assay [1], in [2], in assay [3], in assay [5], in assay [8] and in [10] was “inactive” throughout. The Potency entry in [11], in assay [13], in assay [16] and in [17] was “inactive” throughout. Moreover, the call in assay [4], in [6], in assay [7], in [9], in assay [14] and in assay [20] was inactive. Moreover, the max response in [15] was -1.75%; in [18] it was -3.65% (inactive); in assay [19], -1.34% (inactive).

For the compound `Clc1cccc2ccccc12`, the Potency result in [1], in assay [2], in assay [3], in assay [5], in [8] and in [10] was “inactive” in each case. In addition, the Potency entry in assay [11], in assay [12], in [13], in assay [16] and in assay [17] was “inactive” each time. The result in assay [4], in assay [6], in [7], in assay [14] and in assay [20] was inactive. Further, the max response is -3.08% in assay [15], -4.26% (inactive) in assay [18] and 3.21% (inactive) in [19].

`CC(C)CON=O`: the Potency entry in assay [1], in [2], in [3], in assay [5], in [8] and in assay [10] was “inactive” in each case. Besides, the Potency entry in assay [12], in [13], in [16] and in assay [17] was “inactive” each time. Further, the compound was classed as inactive in assay [4], in assay [6], in assay [7], in [9], in [14] and in [20]. The max response in assay [15] was -4.96%; in assay [18] it was -12.6% (inactive); in assay [19], 4.86% (inactive).

As for `Nc1cc(Cl)ccc1Cl`, the Potency entry in [1], in assay [2], in [3], in [5], in assay [8] and in assay [10] was “inactive” each time. In addition, the Potency entry in [11], in assay [12], in assay [13], in assay [16] and in [17] was “inactive” in each case. Further, the result in assay [4], in assay [6], in assay [9] and in assay [20] was inactive. The figures for the max response in [15], in [18] and in [19] were 1.78%, 7.64% (inactive) and 4.7% (inactive), respectively.
